Hits are enriched below; roughly 19% of the tested compounds scored in any of these assays.
Pf growth 48h: P. falciparum growth inhibition at 48 hours (one generation). 5.9% of 310,000 active. Potency, µM (doses to about 28.7 µM), usual class: inhibitors. AID 504832. P. falciparum luciferase growth in erythrocytes, 48 h
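Luminescence readout; reporter = integrated firefly luciferase in P. falciparum. RBC culture at 2% hematocrit, 0.1% parasitemia final, 37 C/5% CO2; decreased signal taken as growth inhibition.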
AMA1-RON2 inh: disrupts binding of P. falciparum AMA1 to RON2. AlphaScreen AMA1-biotinylated RON2 peptide binding. Potency, µM (titrated, usually from 58.2 µM), most hits filed as inhibitors. 0.2% of 360,000 active; further: nearly all actives have a fitted effect of over 45% in size
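AMA1 (3D7) with his tag at 25 nM final met compounds first, then biotinylated RON2 peptide at 25 nM; detection used donor plus acceptor beads, 10 µg/mL apiece, read by AlphaScreen after 30 min at room temperature.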
CHX counter: counter-screen hit for Shiga toxin inhibitors, cycloheximide | cell reporter, cycloheximide protein synthesis inhibition counterscreen | 12% of 300,000 active | max response, %; in the data active means max response mostly above about 13%, no sharp cut-off; inactive means mostly below about 14%; further: read at 38.3 µM for the half of the compounds with a filed dose
Pf growth 96h: P. falciparum growth inhibition at 96 hour, primary screen for plastid delayed-death inhibitors; P. falciparum luciferase reporter growth, 96 h; 6.9% of 320,000 active; Potency, µM (titrated, usually from 28.7 µM), usual class: inhibitors
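Two-generation exposure (96 h) targets delayed-death phenotype. Reporter parasites carrying integrated firefly luciferase, in red cells at 2% hematocrit and 0.05% parasitemia final, kept at 37 C, 5% CO2; luminescence loss indicates inhibition.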
Shiga toxin inh: blocks Shiga toxin action in Vero cells | Vero cells, Shiga toxin protein synthesis inhibition reporter | AID 2315 | inhibition, % at 38.7 µM | 9.2% of 290,000 active; in the data active means inhibition mostly above about 28%, no sharp cut-off; inactive means mostly below about 43%
SARS PLP yeast: SARS-CoV PLP inhibition in yeast. S. cerevisiae expressing SARS-CoV PLpro, growth rescue. AID 485353. Potency, µM (doses to about 32.9 µM), most hits filed as activators. 0.19% of 330,000 active; calls by dose curve; further: nearly all actives have a fitted effect of over 55% in size
Of the large screens only hits and unclear results are named; the others gave an inactive call. Unless noted, the call rests on the fitted dose curve; in most records, active means well fitted curve in the direction sought with a large enough effect; inconclusive means small, poorly fitted or top-dose-only effect, or another doubt; inactive means no such curve, though single readings can be large; an effect the other way counts as inactive or inconclusive.

CC(C)(C)OC(=O)[C@H](Cc1ccccc1)NC(=O)c1nc[nH]c1C(=O)N[C@@H](Cc1ccccc1)C(=O)OC(C)(C)C	Pf growth 48h 12µM, Pf growth 96h inconclusive
CC(C)(C)c1ccc(CNc2cc(N3CCOCC3)ccc2[N+](=O)[O-])cc1	Pf growth 48h 13.1µM, AMA1-RON2 inh inconclusive
O=C(O)c1ccccc1C(=O)c1cccs1	none
COC(=O)c1nccnc1C(=O)Nc1ccccc1N1CCOCC1	none
COc1ccc(OC)c(CC(NC(C)=O)C(=O)NC2CCN(c3nc(OC)nc(OC)n3)CC2)c1 (stereo not drawn)	none
CC(C)CC(=O)NC(=S)Nc1sc2c(c1C(N)=O)CCC2	none
O=C(CSC(=S)N1CCCCC1)c1ccccc1	CHX counter 23
CC(=O)Cc1nsc(NC(=O)c2cccc(F)c2)n1	CHX counter 41, Pf growth 96h inconclusive, Shiga toxin inh 72
Cc1cc(N2CCOCC2)n2nc(C)c(-c3ccccc3)c2n1	none (no result: Pf growth 96h)
CNc1nc(C)nc(N/N=C/c2ccccc2)n1	CHX counter 28
O=C(COC(=O)CNC(=O)c1ccc(Cl)cc1)Nc1cccc(S(=O)(=O)N2CCCC2)c1	none
COc1ccc(C(=O)C2CCCN(C(=O)COc3ccc(C(C)=O)cc3)C2)cc1F (stereo not drawn)	Pf growth 96h 12µM
O=C(O)/C=C/C(=O)Nc1ccccc1C(=O)OCC(=O)c1ccc2c(c1)OCCO2	CHX counter 25, Pf growth 96h inconclusive, Shiga toxin inh 75
Cc1ccc2cccc(OCCOCCOc3ccccc3Br)c2n1	none
O=C(COc1ccc2c(c1)OCO2)Nc1ccccc1C(F)(F)F	CHX counter 31.4, Pf growth 96h inconclusive, Shiga toxin inh 86.9
Cc1ccc(CNC(=O)CCn2cc(-c3ccc(C)cc3)nc2CCN)cc1	Pf growth 48h 12µM, Pf growth 96h inconclusive (no result: CHX counter, Shiga toxin inh)
CN(C(=O)c1ccc(S(=O)(=O)N2CCOCC2)cc1)C1CCS(=O)(=O)C1 (stereo not drawn)	none (no result: CHX counter, Shiga toxin inh)
C/C(=N\NC(=O)COc1cccc(C)c1)c1ccc2ccccc2c1O	Pf growth 48h inconclusive, Pf growth 96h 2.6µM
CC1(C(O)(C#CC[N+]2(C)CCCCC2)c2ccccc2)CCCC1 (stereo not drawn)	Pf growth 48h inconclusive
COc1cc(C2CC(=O)c3c([nH]c(C(=O)OCCOC(C)C)c3C)C2)cc(OC)c1OC (stereo not drawn)	Pf growth 48h 7.4µM, Pf growth 96h inconclusive
O=C(Nc1ccc2c(c1)OCO2)c1c(F)cccc1F	CHX counter 33, Shiga toxin inh 75 (no result: Pf growth 96h)
Cc1ccc(Cc2c(-c3ccc(Cl)cc3)nc3c(C)cc(Br)cn23)cc1	none (no result: Pf growth 48h, CHX counter, Pf growth 96h, Shiga toxin inh, SARS PLP yeast)
CS(=O)(=O)N(CC(=O)Nc1cccc(Cl)c1Cl)c1ccccc1	none (no result: Pf growth 96h)
CCn1ccc(C(=O)Oc2ccc(Cl)cc2)n1	CHX counter 22, Shiga toxin inh 56
CC(=O)c1ccc(NC(=S)NC2CCCC(C)C2C)cc1 (stereo not drawn)	CHX counter 17, Shiga toxin inh 48
Cc1cccc(/C=N/NC(=O)c2cc(Br)ccc2O)n1	CHX counter 32, Pf growth 96h 12µM, Shiga toxin inh 48
Cc1nnc(SCC(=O)Nc2nnc(SCc3cccc(Br)c3)s2)s1	Pf growth 96h 7.38µM
COc1ccc(-c2c(C)nn3c(Cl)c(C)c(C)nc23)cc1	Pf growth 96h inconclusive
COc1ccc(CCNC(=O)CNC(=O)Cn2ccc3ccccc3c2=O)cc1OC	none
O=C(N/N=C/c1ccc(OC(=O)c2ccccc2)cc1)c1cccc(O)c1	Pf growth 48h inconclusive
CCCc1nnc(NC(=O)CSc2nc3ccccc3[nH]2)s1	CHX counter 19, Shiga toxin inh 44
O=C(NC(=S)Nc1ccccc1)c1cncc(C#Cc2ccccc2)c1	none
CCn1c(CN2CCN(c3ccc(Cl)cc3)CC2)nc2ccccc21	Pf growth 48h 12µM, Pf growth 96h inconclusive
COC(=O)CCC(C)C1CCC2C3CCC4CC(O)CCC4(C)C3CC(O)C12C (stereo not drawn)	none (no result: Pf growth 48h, CHX counter, Pf growth 96h, Shiga toxin inh, SARS PLP yeast)
COc1cccc(C(=O)/C=C/Nc2ccc(S(=O)(=O)Nc3cccc(C(C)=O)c3)cc2)c1	CHX counter 57, Pf growth 96h inconclusive, Shiga toxin inh 97
